What all share (test): DAPPL (digital affinity profiling via proximity ligation, sequencing); 10 mM Tris-HCl pH 7.5, 50 mM NaCl, 1 mM DTT, 4% glycerol, room temperature, 30 min; GST-TFs on glutathione beads, 16-mer random dsDNA library, 0.1% formaldehyde crosslink after washing; high values mean tight binding
Holding throughout (conditions): protein: recombinant; tags: N-terminal GST; dsDNA, one strand shown

In one assay the target is T1, ERF (Homo sapiens, UniProt P50548 1-548).
T1 sequence: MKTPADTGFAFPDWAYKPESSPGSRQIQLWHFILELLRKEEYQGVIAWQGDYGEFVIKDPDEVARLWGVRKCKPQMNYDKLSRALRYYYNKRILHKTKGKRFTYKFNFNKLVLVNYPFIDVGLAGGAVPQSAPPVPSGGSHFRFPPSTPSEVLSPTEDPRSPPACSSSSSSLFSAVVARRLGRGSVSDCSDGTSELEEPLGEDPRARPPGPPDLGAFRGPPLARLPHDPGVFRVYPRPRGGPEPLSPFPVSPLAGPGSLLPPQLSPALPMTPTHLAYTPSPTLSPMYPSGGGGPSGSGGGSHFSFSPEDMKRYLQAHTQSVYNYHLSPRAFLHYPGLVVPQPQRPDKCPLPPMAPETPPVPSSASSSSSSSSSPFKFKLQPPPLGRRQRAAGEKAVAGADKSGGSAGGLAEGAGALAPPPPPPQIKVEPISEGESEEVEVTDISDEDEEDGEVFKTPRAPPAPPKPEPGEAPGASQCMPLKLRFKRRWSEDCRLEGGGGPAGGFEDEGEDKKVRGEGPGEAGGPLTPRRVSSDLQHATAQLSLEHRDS
The method in brief:
(§1)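 Binding signal is each hexamer's read frequency for a factor divided by its frequency in the tag-only sample. The factors were GST-fused human transcription factors from yeast, captured on glutathione beads, DNA-barcoded and pooled with that sample. Pools were incubated with 200 nmole of a random double-stranded 16-mer DNA library in Tris/NaCl/DTT/glycerol buffer at room temperature for 30 min, then washed, crosslinked with 0.1% formaldehyde, proximity-ligated with BsaI/T4 ligase (1 h, 37 °C), PCR-amplified and sequenced on an Illumina NextSeq500.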

In another assay the target is T2, ETV3L (Homo sapiens, UniProt Q6ZN32 1-361).
T2 sequence: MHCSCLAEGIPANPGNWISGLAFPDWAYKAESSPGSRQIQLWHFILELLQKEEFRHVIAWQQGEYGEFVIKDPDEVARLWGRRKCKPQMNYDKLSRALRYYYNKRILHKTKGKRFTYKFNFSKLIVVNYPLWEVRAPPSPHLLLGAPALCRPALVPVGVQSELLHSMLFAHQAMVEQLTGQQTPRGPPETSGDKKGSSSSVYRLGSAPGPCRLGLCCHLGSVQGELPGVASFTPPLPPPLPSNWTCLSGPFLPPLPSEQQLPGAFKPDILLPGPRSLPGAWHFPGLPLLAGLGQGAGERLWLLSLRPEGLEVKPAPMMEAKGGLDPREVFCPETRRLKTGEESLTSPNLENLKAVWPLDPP
The gist of the method: as §1

A further assay concerns the target T3, ETS2 (Homo sapiens, UniProt P15036 1-469).
T3 sequence: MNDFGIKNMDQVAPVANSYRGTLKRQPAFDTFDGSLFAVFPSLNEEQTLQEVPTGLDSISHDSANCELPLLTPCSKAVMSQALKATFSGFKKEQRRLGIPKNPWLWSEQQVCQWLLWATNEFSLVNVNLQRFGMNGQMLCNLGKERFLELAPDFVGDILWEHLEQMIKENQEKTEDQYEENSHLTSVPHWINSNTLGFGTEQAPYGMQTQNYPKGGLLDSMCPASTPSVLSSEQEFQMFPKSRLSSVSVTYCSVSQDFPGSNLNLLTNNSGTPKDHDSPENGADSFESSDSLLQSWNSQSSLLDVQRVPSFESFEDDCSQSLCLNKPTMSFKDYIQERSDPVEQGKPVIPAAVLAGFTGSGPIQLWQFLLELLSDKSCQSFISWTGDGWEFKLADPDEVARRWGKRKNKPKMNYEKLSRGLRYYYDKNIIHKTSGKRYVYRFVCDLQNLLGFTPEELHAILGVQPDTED
The method in brief: as §1

Another assay addresses T4, SPDEF (Homo sapiens, UniProt O95238 1-335).
T4 sequence: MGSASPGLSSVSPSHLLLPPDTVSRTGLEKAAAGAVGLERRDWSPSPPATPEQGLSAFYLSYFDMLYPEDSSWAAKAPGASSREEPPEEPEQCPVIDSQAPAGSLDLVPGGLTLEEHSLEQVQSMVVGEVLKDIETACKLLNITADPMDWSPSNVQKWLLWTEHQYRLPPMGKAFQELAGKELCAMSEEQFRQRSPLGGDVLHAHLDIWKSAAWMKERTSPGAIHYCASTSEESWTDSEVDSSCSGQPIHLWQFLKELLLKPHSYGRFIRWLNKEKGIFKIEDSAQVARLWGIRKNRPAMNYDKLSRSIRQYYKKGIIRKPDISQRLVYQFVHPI
The gist of the method:
as §1

The target of the next assay is T5, ETV7 (Homo sapiens, UniProt Q9Y603 1-341).
T5 sequence: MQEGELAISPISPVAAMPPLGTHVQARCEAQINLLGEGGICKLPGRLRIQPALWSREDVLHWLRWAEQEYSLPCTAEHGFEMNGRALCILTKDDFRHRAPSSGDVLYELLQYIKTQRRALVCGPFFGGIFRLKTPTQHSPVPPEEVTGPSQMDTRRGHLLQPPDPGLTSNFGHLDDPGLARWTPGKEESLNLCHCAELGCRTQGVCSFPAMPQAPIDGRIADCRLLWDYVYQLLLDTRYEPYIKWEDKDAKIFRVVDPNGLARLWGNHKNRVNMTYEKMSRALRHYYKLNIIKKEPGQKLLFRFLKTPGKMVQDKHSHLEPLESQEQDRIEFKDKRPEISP
The gist of the method:
as §1

Another assay deals with T6, ELF5 (Homo sapiens, UniProt Q9UKW6-2 1-255).
T6 sequence: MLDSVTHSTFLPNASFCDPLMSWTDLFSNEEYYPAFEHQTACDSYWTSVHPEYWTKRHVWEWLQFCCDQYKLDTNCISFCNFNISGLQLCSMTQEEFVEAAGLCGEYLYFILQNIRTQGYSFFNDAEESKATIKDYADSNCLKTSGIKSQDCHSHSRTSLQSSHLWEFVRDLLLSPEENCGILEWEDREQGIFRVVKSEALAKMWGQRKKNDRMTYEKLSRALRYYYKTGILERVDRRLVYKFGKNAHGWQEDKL
The method in brief: as §1

The target of the next assay is T7, ETV3 (Homo sapiens, UniProt P41162-2 1-143).
T7 sequence: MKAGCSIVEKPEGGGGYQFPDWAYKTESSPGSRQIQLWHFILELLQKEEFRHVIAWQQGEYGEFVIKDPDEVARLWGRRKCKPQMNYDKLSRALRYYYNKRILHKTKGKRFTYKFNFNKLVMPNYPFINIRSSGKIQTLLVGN
The gist of the method: as §1

The target of another assay is ETV6 (Homo sapiens, UniProt P41212 1-452). The gist of the method: as §1

The results in this text go back to PMC7862700, “An all-to-all approach to the identification of sequence-specific readers for epigenetic DNA modifications on cytosine”.

Sequence of ETV6 (P41212 whole entry): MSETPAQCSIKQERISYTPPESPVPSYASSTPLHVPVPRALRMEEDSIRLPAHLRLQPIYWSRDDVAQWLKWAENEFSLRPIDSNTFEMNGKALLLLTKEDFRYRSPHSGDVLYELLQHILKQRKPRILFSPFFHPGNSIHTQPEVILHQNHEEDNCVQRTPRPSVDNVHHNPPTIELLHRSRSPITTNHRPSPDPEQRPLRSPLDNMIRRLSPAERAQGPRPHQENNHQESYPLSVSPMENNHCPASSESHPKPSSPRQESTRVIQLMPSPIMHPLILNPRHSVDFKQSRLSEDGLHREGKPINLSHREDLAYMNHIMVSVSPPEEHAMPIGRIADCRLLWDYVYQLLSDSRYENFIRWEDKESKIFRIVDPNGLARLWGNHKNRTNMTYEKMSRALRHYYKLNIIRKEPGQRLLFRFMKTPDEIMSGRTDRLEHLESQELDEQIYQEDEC

In the case of TTGTTG, the binding signal with ERF is 1.13 fold enrichment (6-mer frequency, TF over GST control); with ETV3L it was 1.21 fold enrichment (6-mer frequency, TF over GST control); with ETS2, 1.1 fold enrichment (6-mer frequency, TF over GST control); with SPDEF it was 1.11 fold enrichment (6-mer frequency, TF over GST control); in the assay with ETV7 it was 1.12 fold enrichment (6-mer frequency, TF over GST control); with ELF5, 1.13 fold enrichment (6-mer frequency, TF over GST control). For the same sequence, the binding signal with ETV3 is 1.19 fold enrichment (6-mer frequency, TF over GST control); with ETV6 it was 1.07 fold enrichment (6-mer frequency, TF over GST control).
As to TCATGC, the binding signal with ERF was 1.13 fold enrichment (6-mer frequency, TF over GST control); in the assay with ETV3L, 1.12 fold enrichment (6-mer frequency, TF over GST control); with ETS2, 1.13 fold enrichment (6-mer frequency, TF over GST control); with SPDEF, 1.18 fold enrichment (6-mer frequency, TF over GST control); with ETV7, 1.17 fold enrichment (6-mer frequency, TF over GST control); with ELF5, 1.07 fold enrichment (6-mer frequency, TF over GST control). Besides, the binding signal with ETV3 was 1.18 fold enrichment (6-mer frequency, TF over GST control); in the assay with ETV6, 1.11 fold enrichment (6-mer frequency, TF over GST control).
As to AAAGAT, the binding signal was 1.24 fold enrichment (6-mer frequency, TF over GST control) with ERF; 1.17 fold enrichment (6-mer frequency, TF over GST control) with ETV3L; 1.16 fold enrichment (6-mer frequency, TF over GST control) with ETS2; 1.23 fold enrichment (6-mer frequency, TF over GST control) with SPDEF; 1.12 fold enrichment (6-mer frequency, TF over GST control) with ETV7; 1.15 fold enrichment (6-mer frequency, TF over GST control) with ELF5. Besides, the binding signal is 1.28 fold enrichment (6-mer frequency, TF over GST control) with ETV3 and 1.17 fold enrichment (6-mer frequency, TF over GST control) with ETV6.
Regarding CTCGCT, the binding signal was 1.78 fold enrichment (6-mer frequency, TF over GST control) with ERF; 1.87 fold enrichment (6-mer frequency, TF over GST control) with ETV3L; 1.67 fold enrichment (6-mer frequency, TF over GST control) with ETS2; 1.62 fold enrichment (6-mer frequency, TF over GST control) in the assay with SPDEF; 1.54 fold enrichment (6-mer frequency, TF over GST control) with ETV7; 1.55 fold enrichment (6-mer frequency, TF over GST control) with ELF5. Moreover, the binding signal with ETV3 is 1.51 fold enrichment (6-mer frequency, TF over GST control); in the assay with ETV6 it was 1.64 fold enrichment (6-mer frequency, TF over GST control).
Regarding GGAAGC, the binding signal in the assay with ERF is 1.43 fold enrichment (6-mer frequency, TF over GST control); with ETV3L, 1.5 fold enrichment (6-mer frequency, TF over GST control); with ETS2, 1.6 fold enrichment (6-mer frequency, TF over GST control); in the assay with SPDEF, 1.55 fold enrichment (6-mer frequency, TF over GST control); in the assay with ETV7, 1.62 fold enrichment (6-mer frequency, TF over GST control); with ELF5, 1.95 fold enrichment (6-mer frequency, TF over GST control). The binding signal is 1.69 fold enrichment (6-mer frequency, TF over GST control) in the assay with ETV3 and 1.92 fold enrichment (6-mer frequency, TF over GST control) with ETV6.
With CTGCAC, the binding signal was 1.11 fold enrichment (6-mer frequency, TF over GST control) with ERF; 1.16 fold enrichment (6-mer frequency, TF over GST control) with ETV3L; 1.12 fold enrichment (6-mer frequency, TF over GST control) with ETS2; 1.17 fold enrichment (6-mer frequency, TF over GST control) with SPDEF; 1.05 fold enrichment (6-mer frequency, TF over GST control) with ETV7; 1.1 fold enrichment (6-mer frequency, TF over GST control) with ELF5. The binding signal with ETV3 is 1.23 fold enrichment (6-mer frequency, TF over GST control); in the assay with ETV6, 1.24 fold enrichment (6-mer frequency, TF over GST control).
On to CTAGTA, for which the binding signal in the assay with ERF was 1.17 fold enrichment (6-mer frequency, TF over GST control); in the assay with ETV3L, 1.08 fold enrichment (6-mer frequency, TF over GST control); in the assay with ETS2, 1.18 fold enrichment (6-mer frequency, TF over GST control); in the assay with SPDEF, 1.11 fold enrichment (6-mer frequency, TF over GST control); with ETV7, 1.11 fold enrichment (6-mer frequency, TF over GST control); in the assay with ELF5 it was 1.08 fold enrichment (6-mer frequency, TF over GST control). The binding signal with ETV3 is 1.13 fold enrichment (6-mer frequency, TF over GST control); with ETV6, 1.12 fold enrichment (6-mer frequency, TF over GST control).
With GTTCAA, the binding signal is 1.14 fold enrichment (6-mer frequency, TF over GST control) with ERF; 1.19 fold enrichment (6-mer frequency, TF over GST control) in the assay with ETV3L; 1.14 fold enrichment (6-mer frequency, TF over GST control) with ETS2; 1.22 fold enrichment (6-mer frequency, TF over GST control) with SPDEF; 1.03 fold enrichment (6-mer frequency, TF over GST control) in the assay with ETV7; 1.12 fold enrichment (6-mer frequency, TF over GST control) with ELF5. Further, the binding signal with ETV3 was 1.15 fold enrichment (6-mer frequency, TF over GST control); with ETV6 it was 1.16 fold enrichment (6-mer frequency, TF over GST control).
As to GCTCTT, the binding signal is 1.5 fold enrichment (6-mer frequency, TF over GST control) with ERF; 1.73 fold enrichment (6-mer frequency, TF over GST control) with ETV3L; 1.41 fold enrichment (6-mer frequency, TF over GST control) in the assay with ETS2; 1.34 fold enrichment (6-mer frequency, TF over GST control) with SPDEF; 1.56 fold enrichment (6-mer frequency, TF over GST control) in the assay with ETV7; 1.52 fold enrichment (6-mer frequency, TF over GST control) with ELF5. The binding signal in the assay with ETV3 was 1.48 fold enrichment (6-mer frequency, TF over GST control); with ETV6, 1.45 fold enrichment (6-mer frequency, TF over GST control).
For CACCCG, the binding signal was 1.25 fold enrichment (6-mer frequency, TF over GST control) with ERF; 1.32 fold enrichment (6-mer frequency, TF over GST control) with ETV3L; 1.19 fold enrichment (6-mer frequency, TF over GST control) with ETS2; 1.28 fold enrichment (6-mer frequency, TF over GST control) in the assay with SPDEF; 1.15 fold enrichment (6-mer frequency, TF over GST control) with ETV7; 1.19 fold enrichment (6-mer frequency, TF over GST control) with ELF5. Also, the binding signal was 1.25 fold enrichment (6-mer frequency, TF over GST control) with ETV3 and 1.11 fold enrichment (6-mer frequency, TF over GST control) in the assay with ETV6.
Consider CTCGGC, for which the binding signal with ERF was 1.34 fold enrichment (6-mer frequency, TF over GST control); in the assay with ETV3L it was 1.26 fold enrichment (6-mer frequency, TF over GST control); with ETS2 it was 1.31 fold enrichment (6-mer frequency, TF over GST control); with SPDEF it was 1.22 fold enrichment (6-mer frequency, TF over GST control); in the assay with ETV7 it was 1.34 fold enrichment (6-mer frequency, TF over GST control); with ELF5 it was 1.34 fold enrichment (6-mer frequency, TF over GST control). Moreover, the binding signal in the assay with ETV3 is 1.36 fold enrichment (6-mer frequency, TF over GST control); with ETV6 it was 1.37 fold enrichment (6-mer frequency, TF over GST control).
